Laboratory results as given in paper PMC11006913.

Legend:
Assay in all cases: PBM; 200 nM protein, PBS
Details in all cases: dsDNA, one strand shown
HESX1 [1] = biological target: HESX1 (Homo sapiens, UniProt Q9UBX0 95-180, R165K)
SHOX [2] = biological target: SHOX (Homo sapiens, UniProt O15266 103-189)
ALX4 [3] = biological target: ALX4 (Homo sapiens, UniProt Q9H161 200-286)
ALX4 [4] = biological target: ALX4 (Homo sapiens, UniProt Q9H161 200-286, Q225E)
HESX1 [5] = biological target: HESX1 (Homo sapiens, UniProt Q9UBX0 95-180)
ALX1 [6] = biological target: ALX1 (Homo sapiens, UniProt Q15699 118-204, L144V)
ALX3 [7] = biological target: ALX3 (Homo sapiens, UniProt O95076 139-225, N203Q)
SHOX [8] = biological target: SHOX (Homo sapiens, UniProt O15266 103-189, R173C)
ALX1 [9] = biological target: ALX1 (Homo sapiens, UniProt Q15699 118-204, L144R)
ALX3 [10] = biological target: ALX3 (Homo sapiens, UniProt O95076 139-225)
PROP1 [11] = biological target: PROP1 (Homo sapiens, UniProt O75360 56-141)
HESX1 [12] = biological target: HESX1 (Homo sapiens, UniProt Q9UBX0 95-180, R109Q)
PROP1 [13] = biological target: PROP1 (Homo sapiens, UniProt O75360 56-141, R99H)
ALX3 [14] = biological target: ALX3 (Homo sapiens, UniProt O95076 139-225, L168Q)
HESX1 [15] = biological target: HESX1 (Homo sapiens, UniProt Q9UBX0 95-180, P111T)
ALX3 [16] = biological target: ALX3 (Homo sapiens, UniProt O95076 139-225, L168V)
PROP1 [17] = biological target: PROP1 (Homo sapiens, UniProt O75360 56-141, F88S)
HESX1 [18] = biological target: HESX1 (Homo sapiens, UniProt Q9UBX0 95-180, F115L)
ALX1 [19] = biological target: ALX1 (Homo sapiens, UniProt Q15699 118-204)
ALX3 [20] = biological target: ALX3 (Homo sapiens, UniProt O95076 139-225, N203S)
Sequence of ALX3 (Homo sapiens, UniProt O95076 139-225, N203S) (O95076 139-225 N203S): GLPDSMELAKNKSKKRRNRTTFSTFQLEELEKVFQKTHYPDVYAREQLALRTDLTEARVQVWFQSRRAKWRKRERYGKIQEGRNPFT

Sequence of ALX3 (Homo sapiens, UniProt O95076 139-225) (O95076 139-225): as the sequence (O95076 139-225 N203S) above, with S65N counted along it
Sequence of ALX3 (Homo sapiens, UniProt O95076 139-225, N203Q) (O95076 139-225 N203Q): as the sequence (O95076 139-225 N203S) above, with S65Q counted along it
Sequence of HESX1 (Homo sapiens, UniProt Q9UBX0 95-180, F115L) (Q9UBX0 95-180 F115L): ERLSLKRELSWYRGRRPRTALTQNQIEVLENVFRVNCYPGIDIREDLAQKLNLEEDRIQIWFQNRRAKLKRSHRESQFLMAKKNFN
Sequence of SHOX (Homo sapiens, UniProt O15266 103-189) (O15266 103-189): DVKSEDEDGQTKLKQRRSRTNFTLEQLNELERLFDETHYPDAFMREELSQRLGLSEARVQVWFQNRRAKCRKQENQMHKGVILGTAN
Sequence of ALX4 (Homo sapiens, UniProt Q9H161 200-286, Q225E) (Q9H161 200-286 Q225E): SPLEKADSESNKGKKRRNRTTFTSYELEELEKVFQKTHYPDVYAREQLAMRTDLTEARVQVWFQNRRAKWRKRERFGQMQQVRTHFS
Sequence of SHOX (Homo sapiens, UniProt O15266 103-189, R173C) (O15266 103-189 R173C): as the sequence (O15266 103-189) above, with R71C counted along it
Sequence of ALX3 (Homo sapiens, UniProt O95076 139-225, L168V) (O95076 139-225 L168V): as the sequence (O95076 139-225 N203S) above, with L30V, S65N counted along it
Sequence of ALX4 (Homo sapiens, UniProt Q9H161 200-286) (Q9H161 200-286): as the sequence (Q9H161 200-286 Q225E) above, with E26Q counted along it
Sequence of ALX1 (Homo sapiens, UniProt Q15699 118-204, L144V) (Q15699 118-204 L144V): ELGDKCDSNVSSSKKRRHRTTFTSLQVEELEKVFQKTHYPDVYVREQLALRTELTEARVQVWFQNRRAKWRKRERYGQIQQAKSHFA
Sequence of HESX1 (Homo sapiens, UniProt Q9UBX0 95-180) (Q9UBX0 95-180): as the sequence (Q9UBX0 95-180 F115L) above, with L21F counted along it
Sequence of PROP1 (Homo sapiens, UniProt O75360 56-141) (O75360 56-141): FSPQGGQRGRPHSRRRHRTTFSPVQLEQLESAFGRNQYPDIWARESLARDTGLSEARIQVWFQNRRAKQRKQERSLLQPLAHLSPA
Sequence of PROP1 (Homo sapiens, UniProt O75360 56-141, F88S) (O75360 56-141 F88S): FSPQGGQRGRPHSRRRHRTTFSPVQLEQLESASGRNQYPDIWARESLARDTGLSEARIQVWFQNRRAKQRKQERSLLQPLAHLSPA
Sequence of HESX1 (Homo sapiens, UniProt Q9UBX0 95-180, R109Q) (Q9UBX0 95-180 R109Q): as the sequence (Q9UBX0 95-180 F115L) above, with R15Q, L21F counted along it
Sequence of ALX1 (Homo sapiens, UniProt Q15699 118-204) (Q15699 118-204): as the sequence (Q15699 118-204 L144V) above, with V27L counted along it
Sequence of ALX1 (Homo sapiens, UniProt Q15699 118-204, L144R) (Q15699 118-204 L144R): as the sequence (Q15699 118-204 L144V) above, with V27R counted along it
Sequence of PROP1 (Homo sapiens, UniProt O75360 56-141, R99H) (O75360 56-141 R99H): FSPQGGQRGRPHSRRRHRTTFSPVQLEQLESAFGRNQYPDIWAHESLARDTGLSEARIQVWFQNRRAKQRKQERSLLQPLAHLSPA
Sequence of HESX1 (Homo sapiens, UniProt Q9UBX0 95-180, P111T) (Q9UBX0 95-180 P111T): as the sequence (Q9UBX0 95-180 F115L) above, with P17T, L21F counted along it
Sequence of ALX3 (Homo sapiens, UniProt O95076 139-225, L168Q) (O95076 139-225 L168Q): as the sequence (O95076 139-225 N203S) above, with L30Q, S65N counted along it
Sequence of HESX1 (Homo sapiens, UniProt Q9UBX0 95-180, R165K) (Q9UBX0 95-180 R165K): as the sequence (Q9UBX0 95-180 F115L) above, with L21F, R71K counted along it

Sequence	binding signal (HESX1 [1])	binding signal (SHOX [2])	binding signal (ALX4 [3])	binding signal (ALX4 [4])	binding signal (HESX1 [5])	binding signal (ALX1 [6])	binding signal (ALX3 [7])	binding signal (SHOX [8])	binding signal (ALX1 [9])	binding signal (ALX3 [10])	binding signal (PROP1 [11])	binding signal (HESX1 [12])	binding signal (PROP1 [13])	binding signal (ALX3 [14])	binding signal (HESX1 [15])	binding signal (ALX3 [16])	binding signal (PROP1 [17])	binding signal (HESX1 [18])	binding signal (ALX1 [19])	binding signal (ALX3 [20])
ATAATTAA	13.5 upbm affinity estimate (log intensity, higher = more binding, comparable within an allelic series)	12.7 upbm affinity estimate (log intensity, higher = more binding, comparable within an allelic series)	14.5 upbm affinity estimate (log intensity, higher = more binding, comparable within an allelic series)	14.2 upbm affinity estimate (log intensity, higher = more binding, comparable within an allelic series)	13.3 upbm affinity estimate (log intensity, higher = more binding, comparable within an allelic series)	12.3 upbm affinity estimate (log intensity, higher = more binding, comparable within an allelic series)	8.66 upbm affinity estimate (log intensity, higher = more binding, comparable within an allelic series)	10.3 upbm affinity estimate (log intensity, higher = more binding, comparable within an allelic series)	11.9 upbm affinity estimate (log intensity, higher = more binding, comparable within an allelic series)	12.9 upbm affinity estimate (log intensity, higher = more binding, comparable within an allelic series)	11.9 upbm affinity estimate (log intensity, higher = more binding, comparable within an allelic series)	9.82 upbm affinity estimate (log intensity, higher = more binding, comparable within an allelic series)	11.9 upbm affinity estimate (log intensity, higher = more binding, comparable within an allelic series)	11.2 upbm affinity estimate (log intensity, higher = more binding, comparable within an allelic series)	12 upbm affinity estimate (log intensity, higher = more binding, comparable within an allelic series)	10.9 upbm affinity estimate (log intensity, higher = more binding, comparable within an allelic series)	8.13 upbm affinity estimate (log intensity, higher = more binding, comparable within an allelic series)	8.29 upbm affinity estimate (log intensity, higher = more binding, comparable within an allelic series)	12.8 upbm affinity estimate (log intensity, higher = more binding, comparable within an allelic series)	8.77 upbm affinity estimate (log intensity, higher = more binding, comparable within an allelic series)
AATTAATG	12.1 upbm affinity estimate (log intensity, higher = more binding, comparable within an allelic series)	11.8 upbm affinity estimate (log intensity, higher = more binding, comparable within an allelic series)	14 upbm affinity estimate (log intensity, higher = more binding, comparable within an allelic series)	13.4 upbm affinity estimate (log intensity, higher = more binding, comparable within an allelic series)	12.1 upbm affinity estimate (log intensity, higher = more binding, comparable within an allelic series)	11.9 upbm affinity estimate (log intensity, higher = more binding, comparable within an allelic series)	8.41 upbm affinity estimate (log intensity, higher = more binding, comparable within an allelic series)	9.48 upbm affinity estimate (log intensity, higher = more binding, comparable within an allelic series)	11.5 upbm affinity estimate (log intensity, higher = more binding, comparable within an allelic series)	12.6 upbm affinity estimate (log intensity, higher = more binding, comparable within an allelic series)	11.4 upbm affinity estimate (log intensity, higher = more binding, comparable within an allelic series)	9.35 upbm affinity estimate (log intensity, higher = more binding, comparable within an allelic series)	11.3 upbm affinity estimate (log intensity, higher = more binding, comparable within an allelic series)	10.7 upbm affinity estimate (log intensity, higher = more binding, comparable within an allelic series)	10.7 upbm affinity estimate (log intensity, higher = more binding, comparable within an allelic series)	10.3 upbm affinity estimate (log intensity, higher = more binding, comparable within an allelic series)	7.86 upbm affinity estimate (log intensity, higher = more binding, comparable within an allelic series)	7.83 upbm affinity estimate (log intensity, higher = more binding, comparable within an allelic series)	12.5 upbm affinity estimate (log intensity, higher = more binding, comparable within an allelic series)	8.55 upbm affinity estimate (log intensity, higher = more binding, comparable within an allelic series)
